Assay results published in PubChem BioAssay AID1159580 (chemical genetic matrix, 2015).
Screen size: about 5,500 compounds; about 2,000 (36%) were called active. Inconclusive results (about 18%) are left out. Cut-off read from the data, not from the text of the source: active = normalized growth mostly below about 0.91 (no sharp cut-off); inconclusive = no clear call, values can overlap the other calls; inactive = mostly above about 0.92. This is one part of the list.

Experiment: chemical genetic growth profiling, strain panel (AID 1159580);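 note: tested at 20 µM; growth read once vehicle control cultures reached saturation at 30 °C; 1 = growth at the plate median or of vehicle wells; lower values mean less growth of the strain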
Settings: growth OD

Measured: normalized growth

ClC1C(Cl)C(Cl)C(Cl)C(Cl)C1Cl (stereo unspecified)
active: S. cerevisiae deletion strains, locus YKL068W, active compounds read low 0.902 | S. cerevisiae deletion strains, locus YKL085W, strain MDH1 (second series), active compounds read low 0.909 | S. cerevisiae deletion strains, locus YKL085W, strain MDH1, active compounds read low 0.909 | S. cerevisiae deletion strains, locus YKL160W, strain elf1, active compounds read low 0.873 | S. cerevisiae deletion strains, locus YKR001C, strain vps1, active compounds read low 0.879 | S. cerevisiae deletion strains, locus YLR027C, strain aat2, active compounds read low 0.916 | S. cerevisiae deletion strains, locus YLR039C, strain RIC1, active compounds read low 0.506 | S. cerevisiae deletion strains, locus YLR221C, strain rsa3, active compounds read low 0.872 | S. cerevisiae deletion strains, locus YLR262C, strain YPT6 (second series), active compounds read low 0.659 | S. cerevisiae deletion strains, locus YLR262C, strain YPT6, active compounds read low 0.57 | S. cerevisiae deletion strains, locus YLR320W, strain mms22, active compounds read low 0.622 | S. cerevisiae deletion strains, locus YLR342W, strain FKS1, active compounds read low 0.89 | S. cerevisiae deletion strains, locus YML124C, strain tub3, active compounds read low 0.929 | S. cerevisiae deletion strains, locus YMR058W, strain fet3, active compounds read low 0.846 | S. cerevisiae deletion strains, locus YMR205C, strain PFK2, active compounds read low 0.665 | S. cerevisiae deletion strains, locus YNL071W, strain lat1, active compounds read low 0.638 | S. cerevisiae deletion strains, locus YOL147C, strain pex11, active compounds read low 0.929 | S. cerevisiae deletion strains, locus YOR270C, strain vph1, active compounds read low 0.67 | S. cerevisiae deletion strains, locus YPL051W, strain arl3, active compounds read low 0.872 | S. cerevisiae deletion strains, locus YPL078C, strain atp4, active compounds read low 0.865 | S. cerevisiae deletion strains, locus YPL256C, strain CLN2, active compounds read low 0.821 | S. cerevisiae deletion strains, locus YPR119W, strain clb2, active compounds read low 0.923 | S. cerevisiae deletion strains, locus YPR141C, strain kar3, active compounds read low 0.89 | S. cerevisiae deletion strains, locus YPR167C, strain met16, active compounds read low 0.91
inactive: S. cerevisiae deletion strains, locus YJR075W, strain HOC1, active compounds read low 0.926 | S. cerevisiae deletion strains, locus YKL009W, strain mrt4, active compounds read low 0.964 | S. cerevisiae deletion strains, locus YKL190W, strain CNB1, active compounds read low 0.954 | S. cerevisiae deletion strains, locus YKR026C, strain gcn3, active compounds read low 0.964 | S. cerevisiae deletion strains, locus YKR091W, strain srl3, active compounds read low 0.963 | S. cerevisiae deletion strains, locus YLL001W, strain dnm1, active compounds read low 0.938 | S. cerevisiae deletion strains, locus YLL026W, active compounds read low 0.956 | S. cerevisiae deletion strains, locus YLL041C, strain sdh2, active compounds read low 0.979 | S. cerevisiae deletion strains, locus YLR058C, strain SHM2, active compounds read low 0.942 | S. cerevisiae deletion strains, locus YLR102C, strain apc9, active compounds read low 0.935 | S. cerevisiae deletion strains, locus YLR113W, strain HOG1, active compounds read low 0.862 | S. cerevisiae deletion strains, locus YLR258W, strain gsy2, active compounds read low 0.969 | S. cerevisiae deletion strains, locus YLR268W, strain sec22, active compounds read low 0.949 | S. cerevisiae deletion strains, locus YLR330W, strain CHS5, active compounds read low 0.948 | S. cerevisiae deletion strains, locus YLR342W, strain FKS1 (second series), active compounds read low 0.947 | S. cerevisiae deletion strains, locus YLR357W, strain rsc2, active compounds read low 0.996 | S. cerevisiae deletion strains, locus YLR370C, strain arc18, active compounds read low 0.975 | S. cerevisiae deletion strains, locus YLR371W, strain rom2, active compounds read low 0.944 | S. cerevisiae deletion strains, locus YLR384C, strain iki3, active compounds read low 0.991 | S. cerevisiae deletion strains, locus YLR418C, strain cdc73, active compounds read low 0.843 | S. cerevisiae deletion strains, locus YML016C, strain PPZ1, active compounds read low 0.945 | S. cerevisiae deletion strains, locus YML032C, strain rad52, active compounds read low 0.927 | S. cerevisiae deletion strains, locus YML120C, strain ndi1, active compounds read low 0.978 | S. cerevisiae deletion strains, locus YMR078C, strain ctf18, active compounds read low 0.918 | S. cerevisiae deletion strains, locus YMR125W, strain sto1, active compounds read low 1.03 | S. cerevisiae deletion strains, locus YMR129W, active compounds read low 0.988 | S. cerevisiae deletion strains, locus YMR223W, strain ubp8, active compounds read low 0.956 | S. cerevisiae deletion strains, locus YMR231W, strain pep5, active compounds read low 1.01 | S. cerevisiae deletion strains, locus YMR263W, strain SAP30, active compounds read low 0.955 | S. cerevisiae deletion strains, locus YMR307W, strain GAS1, active compounds read low 1.07 | S. cerevisiae deletion strains, locus YNL067W, strain RPL9B, active compounds read low 0.968 | S. cerevisiae deletion strains, locus YNL128W, strain TEP1, active compounds read low 0.958 | S. cerevisiae deletion strains, locus YNL153C, strain GIM3, active compounds read low 0.969 | S. cerevisiae deletion strains, locus YNL183C, strain NPR1, active compounds read low 0.905 | S. cerevisiae deletion strains, locus YNL209W, strain ssb2, active compounds read low 0.992 | S. cerevisiae deletion strains, locus YNL233W, strain BNI4, active compounds read low 0.975 | S. cerevisiae deletion strains, locus YNL248C, strain rpa49, active compounds read low 0.995 | S. cerevisiae deletion strains, locus YNL250W, strain rad50, active compounds read low 0.909 | S. cerevisiae deletion strains, locus YNL271C, strain bni1, active compounds read low 0.948 | S. cerevisiae deletion strains, locus YNL298W, strain CLA4, active compounds read low 0.946 | S. cerevisiae deletion strains, locus YNL322C, strain KRE1 (second series), active compounds read low 0.969 | S. cerevisiae deletion strains, locus YNL322C, strain KRE1, active compounds read low 0.941 | S. cerevisiae deletion strains, locus YNR049C, strain mso1, active compounds read low 0.975 | S. cerevisiae deletion strains, locus YNR052C, strain pop2, active compounds read low 0.963 | S. cerevisiae deletion strains, locus YOL006C, strain TOP1, active compounds read low 0.843 | S. cerevisiae deletion strains, locus YOL012C, strain htz1 0.8 | S. cerevisiae deletion strains, locus YOR001W, strain rrp6, active compounds read low 0.963 | S. cerevisiae deletion strains, locus YOR061W, strain CKA2, active compounds read low 0.948 | S. cerevisiae deletion strains, locus YOR069W, strain VPS5, active compounds read low 0.963 | S. cerevisiae deletion strains, locus YOR070C, strain gyp1, active compounds read low 0.965 | S. cerevisiae deletion strains, locus YOR080W, strain dia2, active compounds read low 1.02 | S. cerevisiae deletion strains, locus YOR083W, strain WHI5, active compounds read low 0.914 | S. cerevisiae deletion strains, locus YOR106W, strain vam3, active compounds read low 0.942 | S. cerevisiae deletion strains, locus YOR136W, strain idh2, active compounds read low 0.962 | S. cerevisiae deletion strains, locus YOR144C, strain elg1, active compounds read low 0.94 | S. cerevisiae deletion strains, locus YOR184W, strain ser1, active compounds read low 0.977 | S. cerevisiae deletion strains, locus YOR231W, strain MKK1, active compounds read low 0.971 | S. cerevisiae deletion strains, locus YOR265W, strain rbl2, active compounds read low 0.981 | S. cerevisiae deletion strains, locus YOR290C, strain snf2, active compounds read low 0.921 | S. cerevisiae deletion strains, locus YOR316C, strain cot1, active compounds read low 0.924 | S. cerevisiae deletion strains, locus YPL055C, strain LGE1, active compounds read low 0.965 | S. cerevisiae deletion strains, locus YPL106C, strain sse1, active compounds read low 1.01 | S. cerevisiae deletion strains, locus YPL240C, strain hsp82, active compounds read low 0.978 | S. cerevisiae deletion strains, locus YPL241C, strain CIN2, active compounds read low 0.961 | S. cerevisiae deletion strains, locus YPR163C, strain tif3, active compounds read low 0.938 | S. cerevisiae deletion strains, strain wtn01, active compounds read low 0.932 | S. cerevisiae strains, strain wild type, active compounds read low 0.952
